Assay results reported in PubChem BioAssay (NCATS).
Results filed as inconclusive are left out. The source made the active and inactive calls. Calls follow the shape of the dose curve; as a rule, active = well fitted curve in the direction sought with a large enough effect; inconclusive = small, poorly fitted or top-dose-only effect, or another doubt; inactive = no such curve, though single readings can be large; an effect the other way counts as inactive or inconclusive. Non-standard residues stand in square brackets, D forms with d. Residues, ends and D or L forms follow the SMILES beside them. *: point of attachment. Sta = CC(C)C[C@H](N)[C@@H](O)CC(=O)O; Isovaleryl = CC(C)CC(=O)*

What was measured:
[1] = qHTS for inhibitors of adenylyl cyclases using a fission yeast platform: a pilot screen against the NCATS LOPAC library (AID 1347410);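 also: plate controls were DMSO vehicle for no effect and DPI positive control for full effect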
Method in brief: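 Fission yeast qHTS: CHP2027 cells (AC9-GNAS-PDE4D2, fbp1-GFP), 5x10^6 cells/mL working density, EMM + His/Lys/Ura; LOPAC at up to 57 µM final; 18 h dark, 30C; GFP by laser cytometry. DPI positive control, DMSO vehicle.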

[2] = qHTS to identify inhibitors of the type 1 interferon - major histocompatibility complex class I in skeletal muscle: primary screen against the NCATS Mechanism Interrogation Plate v5.0 (MIPE) Libary (AID 1347411); also: nearly all actives have a fitted effect of over 65% in size; also: potency is read from the fitted curve at half-maximal effect;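 as to activity change, negative = inhibition: plate controls were vehicle for no effect and reference inhibitor for full effect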
Method in brief: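 HLA-B HiBit myoblasts, dexamethasone-free medium + 4 ng/ml IFN-b, 24 h compound, 11-pt 1:3 from 46 uM final. Readout: Nano-Glo HiBiT lytic luminescence after 10 min lysis, RT.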

[3] = biological target: Calcium and integrin-binding protein 1 (Homo sapiens) (UniProt Q99828); assay: Validation qHTS for Identification of Calcium Integrin Binding protein 1 (CIB1) Competitor (AID 1508618); also: % is scaled to controls: 0 for no effect and ±100 for the full control effect
Method in brief: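 Displacement of FITC-alphaIIb peptide (100 nM) from CIB1-GST (1 uM) is monitored by polarization in quantitative HTS format; buffer carries 5 mM CaCl2 and 125 mM NaCl at pH 7.4, incubations are at room temperature.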

[4] = biological target: Calcium and integrin-binding protein 1 (Homo sapiens) (UniProt Q99828); assay: Primary qHTS for Identification of Calcium Integrin Binding Protein 1 (CIB1) Competitor (AID 1508620);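 also: GST tagged CIB1 binding a fluorescein labelled alphaIIb integrin peptide tracer; top concentration of the series differs between compounds; % is scaled to controls: 0 for no effect and ±100 for the full control effect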
Method in brief: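 CIB1-GST (1 uM final) and compound incubated 15 min at room temperature before adding FITC-alphaIIb peptide tracer (100 nM final). Competition for binding read by fluorescence polarization (ex 480, em 540) after another 15 min at room temperature.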

[5] = Validation qHTS assay for inhibitors of Activation Induced Cytidine Deaminase (AID): UDG Counterscreen signal (AID 1347427); also: 0% is about no effect
Method in brief: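 Fluorescence at 560 nm excitation, 665 nm emission reports UDG signal after 250 mM NaOH (2x) addition and 30 min. Enzymes (AID 1 uM, UDG 2 U/mL, at 4/3x) preincubated 10 min with compound, then 4 h with 4x 250 nM DJC20/DJC23 substrate at room temperature.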

[6] = biological target: Single-stranded DNA cytosine deaminase (Homo sapiens) (UniProt Q9GZX7); assay: Validation qHTS assay for inhibitors of Activation Induced Cytidine Deaminase (AID): AID signal (AID 1347429); also: % is scaled to controls: 0 for no effect and ±100 for the full control effect
Method in brief: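 AID+UDG coupled FRET deamination; cpds up to 114 uM final; DJC20/DJC23 substrate, 4 hr RT; NaOH stop, 30 min RT; read Ex 540/Em 590.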

[7] = Primary qHTS for inhibitors of La Crosse Virus (LACV) - induced cell death in SH-SY5Y cells (AID 1508616);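 also: top concentration of the series differs between compounds; 0% = infected DMSO wells and 100% = uninfected DMSO wells; higher means more rescue of cells from virus-induced death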
Method in brief: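 Cytopathicity rescue screen: compounds pinned onto SH-SY5Y cells, which are then infected with LACV (MOI 0.01) and held 6 days at 37C. Percent activity is scaled between infected DMSO control and uninfected DMSO control.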

[8] = biological target: Protein phosphatase 1D (Homo sapiens) (UniProt O15297); assay: RapidFire Mass Spectrometry qHTS Assay for Modulators of WT P53-Induced Phosphatase 1 (WIP1) (AID 1347424);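 also: amount of dephosphorylated VEPPL-S-QETFS peptide product formed by WIP1; series mostly up to about 63 µM; plate controls were DMSO wells for no effect and GSK830371 inhibitor control at 10 µM for full effect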
Method in brief: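 RapidFire mass spectrometry measured dephosphorylated peptide after 5 min room-temperature reaction of 2 uM VEPPL-pS-QETFS with 10 nM WIP1 (50 mM Tris-HCl pH 7.5, 30 mM MgCl2, 0.1 mM EGTA, BSA), following 1 hr compound preincubation; 1 uM isotope-labelled product standard.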

[9] = biological target: Protein phosphatase 1D (Homo sapiens) (UniProt O15297); assay: Rhodamine-PBP qHTS Assay for Modulators of WT P53-Induced Phosphatase 1 (WIP1) (AID 1347425); also: % of control where 0% means no effect
Method in brief: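 5 nM WIP1 + 10 uM Rh-PBP, 50 mM Tris pH 7.5, 30 mM MgCl2, 1 mM TCEP, 0.1 mM EGTA, BSA; cpds pinned, 1 hr RT; + 10 uM phosphopeptide; fluorescence 1-min reads x 11 min; delta = f1 - f0.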

[10] = biological target: Calcium and integrin-binding protein 1 (Homo sapiens) (UniProt Q99828); assay: Confirmatory qHTS for Identification of Calcium Integrin Binding Protein 1 (CIB1) Competitor (AID 1508617); also: potency is read from the fitted curve at half-maximal effect; nearly all actives have a fitted effect of over 65% in size
Method in brief: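 Confirmatory qHTS measures displacement of a FITC-alphaIIb peptide (100 nM) from CIB1-GST (1 uM) by fluorescence polarization. Calcium-containing HEPES buffer, pH 7.4; two 15 min room-temperature incubations.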

Sequence of Protein phosphatase 1D (Homo sapiens) (O15297 whole entry, looked up): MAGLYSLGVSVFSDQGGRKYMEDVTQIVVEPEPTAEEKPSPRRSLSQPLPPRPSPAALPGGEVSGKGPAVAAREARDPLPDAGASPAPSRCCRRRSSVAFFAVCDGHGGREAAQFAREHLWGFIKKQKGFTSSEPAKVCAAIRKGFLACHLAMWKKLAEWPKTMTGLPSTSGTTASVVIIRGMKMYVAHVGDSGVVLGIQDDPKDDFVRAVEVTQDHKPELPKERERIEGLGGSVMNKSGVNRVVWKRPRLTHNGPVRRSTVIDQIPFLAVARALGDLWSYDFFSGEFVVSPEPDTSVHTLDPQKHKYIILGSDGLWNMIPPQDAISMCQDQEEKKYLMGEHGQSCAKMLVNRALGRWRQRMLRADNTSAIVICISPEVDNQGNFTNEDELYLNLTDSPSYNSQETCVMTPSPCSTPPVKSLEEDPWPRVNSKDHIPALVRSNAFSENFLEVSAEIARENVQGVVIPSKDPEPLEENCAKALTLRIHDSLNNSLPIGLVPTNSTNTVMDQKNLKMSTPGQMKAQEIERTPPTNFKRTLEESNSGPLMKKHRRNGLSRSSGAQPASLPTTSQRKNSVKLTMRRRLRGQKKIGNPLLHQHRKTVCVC
Sequence of Single-stranded DNA cytosine deaminase (Homo sapiens) (Q9GZX7 whole entry, looked up): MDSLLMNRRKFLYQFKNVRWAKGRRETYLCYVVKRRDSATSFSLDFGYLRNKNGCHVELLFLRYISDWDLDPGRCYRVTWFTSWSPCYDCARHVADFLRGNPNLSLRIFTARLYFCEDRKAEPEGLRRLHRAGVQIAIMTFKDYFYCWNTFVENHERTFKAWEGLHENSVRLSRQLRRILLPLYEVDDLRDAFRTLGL
Sequence of Calcium and integrin-binding protein 1 (Homo sapiens) (Q99828 whole entry, looked up): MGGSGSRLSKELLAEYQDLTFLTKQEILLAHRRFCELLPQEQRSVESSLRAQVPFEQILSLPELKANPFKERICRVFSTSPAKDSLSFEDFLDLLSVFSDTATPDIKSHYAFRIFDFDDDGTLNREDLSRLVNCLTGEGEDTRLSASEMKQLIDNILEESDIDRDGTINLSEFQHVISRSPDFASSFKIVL

Cc1cccc(-c2[nH]ncc2-c2ccc3ncccc3n2)n1
inactive: outcome [1] | Potency [2] | outcome [3] | Potency [4]

C[C@@H](c1ncncc1F)[C@](O)(Cn1cncn1)c1ccc(F)cc1F
inactive: outcome [1] | Potency [2] | outcome [3] | Potency [4]

NCCCCNCCCN
inactive: outcome [1] | Potency [5] | outcome [6] | Potency [7] | outcome [3]

O=C(c1ccccc1)c1ccc2n1CCC2C(=O)O (stereo not given)
inactive: outcome [1] | Potency [2] | Potency [8] | outcome [9] | Potency [5] | outcome [6] | Potency [7] | outcome [3]

O=C1c2c(O)cc(O)cc2OC(c2ccc(O)c(O)c2)C1O (stereo not given)
inactive: outcome [1] | Potency [2] | Potency [5] | outcome [6] | Potency [7] | Potency [4]

Nc1nc(N)c(N=O)c(OCC2CCCCC2)n1
inactive: outcome [1] | Potency [2] | Potency [5] | outcome [6] | Potency [7] | outcome [3] | Potency [4]

COc1cc2c(cc1OC)C1CC(=O)C(CC(C)C)CN1CC2 (stereo not given)
inactive: outcome [1] | Potency [2] | Potency [5] | outcome [6] | Potency [7] | outcome [3]

CC(=O)N1CCN(c2ccc(OC[C@H]3CO[C@](Cn4ccnc4)(c4ccc(Cl)cc4Cl)O3)cc2)CC1
inactive: outcome [1] | Potency [2] | Potency [5] | outcome [6] | Potency [7] | outcome [3]

C[C@@H](N)C1CCC(C(=O)Nc2ccncc2)CC1 (stereo not given in full)
inactive: outcome [1] | Potency [2] | Potency [5] | outcome [6] | Potency [7] | outcome [3] | Potency [4]

COc1cc(OC)c(C(=O)CCCN2CCCC2)c(OC)c1
inactive: Potency [2] | Potency [8] | outcome [9] | Potency [7]

COc1ccc(C2(C#N)CCC(C(=O)O)CC2)cc1OC1CCCC1 (stereo not given)
inactive: Potency [2]

CCN(CCO)CCCC(C)Nc1ccnc2cc(Cl)ccc12 (stereo not given)
inactive: activity change, negative = inhibition [2] 7.97% [at 5.1 µM] | activity change, negative = inhibition [8] -4.11% [at 6.17 µM] | activity change, negative = inhibition [9] 13.1% [at 4.81 µM] | activity change [7] -0.436% [at 0.431 µM] | Potency [4]

COc1c2occc2cc2ccc(=O)oc12
inactive: Potency [2] | Potency [8] | outcome [9] | Potency [7] | Potency [4]

CC1=C(C)C(=O)C(C(CCCCCC(=O)O)c2ccccc2)=C(C)C1=O (stereo not given)
inactive: Potency [2] | Potency [8] | outcome [9] | Potency [7]

Cc1ccc(C)c(OCCCC(C)(C)C(=O)O)c1
inactive: Potency [2] | Potency [8] | outcome [9] | Potency [7]

CC(C)[C@H](N)C(=O)OCCOCn1cnc2c(=O)[nH]c(N)nc21
inactive: Potency [2] | Potency [8] | outcome [9] | Potency [7]

Oc1ccc(OCc2ccccc2)cc1
inactive: Potency [2] | Potency [8] | outcome [9] | Potency [7]

Clc1ccc(C(Cn2ccnc2)OCc2c(Cl)cccc2Cl)c(Cl)c1 (stereo not given)
inactive: Potency [2] | Potency [8] | outcome [9] | Potency [7]

Oc1ccc2ccccc2c1SSc1c(O)ccc2ccccc12
inactive: outcome [1] | outcome [6] | Potency [7]

COc1cc(Nc2c(C#N)cnc3cc(OCCCN4CCN(C)CC4)c(OC)cc23)c(Cl)cc1Cl
active: Potency [2] 7.39 µM | Potency [10] 44.7 µM
inactive: Potency [8] | outcome [9] | Potency [7] | Potency [4]

Cc1ncc([N+](=O)[O-])n1CC(C)O (stereo not given)
inactive: Potency [2] | Potency [8] | outcome [9] | Potency [7] | Potency [4]

CCCS(=O)c1ccc2nc(NC(=O)OC)[nH]c2c1 (stereo not given)
inactive: Potency [2] | Potency [8] | outcome [9] | Potency [7] | Potency [4]

CC(C)Oc1ccc2c(=O)c(-c3ccccc3)coc2c1
inactive: Potency [2] | Potency [8] | outcome [9] | Potency [7]

CCOc1cc(CC(=O)N[C@@H](CC(C)C)c2ccccc2N2CCCCC2)ccc1C(=O)O
inactive: Potency [2]

CN1CCC(=C2c3ccccc3CCc3sccc32)CC1
inactive: Potency [2] | Potency [8] | outcome [9] | Potency [7] | Potency [4]

COCCCN1CCC(NC(=O)c2cc(Cl)c(N)c3c2OCC3)CC1
inactive: Potency [2] | Potency [8] | outcome [9] | Potency [7]

CC1Cc2ccccc2N1NC(=O)c1ccc(Cl)c(S(N)(=O)=O)c1 (stereo not given)
inactive: Potency [2] | Potency [8] | outcome [9] | Potency [7]

CCOC(=O)C1=C[C@@H](OC(CC)CC)[C@H](NC(C)=O)[C@@H](N)C1
inactive: Potency [2]

CS(=O)(=O)OCCCCOS(C)(=O)=O
inactive: Potency [2] | Potency [8] | outcome [9] | Potency [7] | Potency [4]

N=C(N)c1ccc2cc(OC(=O)c3ccc(N=C(N)N)cc3)ccc2c1
inactive: Potency [2] | Potency [8] | outcome [9] | Potency [7]

Nc1ccc(S(N)(=O)=O)cc1
inactive: Potency [2] | Potency [8] | outcome [9] | Potency [7]

CCN(CC)CCOc1ccc(Nc2ncc3cc(-c4c(Cl)cccc4Cl)c(=O)n(C)c3n2)cc1
inactive: outcome [1] | Potency [4]

CC(C)CC(=O)N[C@H](C(=O)N[C@H](C(=O)N[C@@H](CC(C)C)[C@@H](O)CC(=O)N[C@@H](C)C(=O)N[C@@H](CC(C)C)[C@@H](O)CC(=O)O)C(C)C)C(C)C (Isovaleryl-VV[Sta]A[Sta]-OH)
inactive: Potency [2] | Potency [8] | outcome [9] | Potency [7]

O=C(O)c1cccc(-c2noc(-c3ccccc3F)n2)c1
inactive: Potency [2] | Potency [8] | outcome [9] | Potency [7] | Potency [4]
